Potency and affinity values are given separately. Inconclusive results are not listed. Activity calls are given as the source filed them. No rule for the calls is given here.
molecular target: CAAX prenyl protease 1 (Saccharomyces cerevisiae (strain ATCC 204508 / S288c)) (UniProt P47154); experiment: Ste24 protease inhibitors, dose response, biochemical, S. cerevisiae, plate reader, cherry-pick (AID 488815); conditions: yeast Ste24 protease activity; series mostly up to 10 µM
Sequence (P47154 whole entry, looked up): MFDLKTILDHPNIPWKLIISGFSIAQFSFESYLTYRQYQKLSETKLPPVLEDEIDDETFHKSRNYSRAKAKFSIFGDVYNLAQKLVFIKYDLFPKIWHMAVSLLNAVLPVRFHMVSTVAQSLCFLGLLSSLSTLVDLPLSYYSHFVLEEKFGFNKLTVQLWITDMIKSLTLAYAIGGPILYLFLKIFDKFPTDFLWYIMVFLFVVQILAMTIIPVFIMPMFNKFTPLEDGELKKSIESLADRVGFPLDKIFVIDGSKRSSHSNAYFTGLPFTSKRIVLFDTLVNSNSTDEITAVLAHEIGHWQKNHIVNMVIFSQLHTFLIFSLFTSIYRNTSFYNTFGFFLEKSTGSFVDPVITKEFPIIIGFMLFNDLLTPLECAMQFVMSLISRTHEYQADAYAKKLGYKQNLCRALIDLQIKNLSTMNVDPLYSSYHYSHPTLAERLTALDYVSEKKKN

outcome, inactive:
CCOc1ccc(-c2c(C(=O)N/N=C/c3cccs3)nnn2-c2nonc2N)cc1
C/C(CC1(O)C(=O)Nc2ccccc21)=N\O (stereo not given)
CC(=O)c1c(O)cc(O)c(C(C)=O)c1O
NC(=NCCCCCCN=C(N)/N=C(\N)Nc1ccc(Cl)cc1)/N=C(\N)Nc1ccc(Cl)cc1
O=C(c1cnc2n(c1=O)CCS2)N1CCN(C(c2ccccc2)c2ccc(Cl)cc2)CC1 (stereo not given)
COc1ccc(C(CNC(=O)COc2cc(C)c(Cl)c(C)c2)N2CCCCC2)cc1 (stereo not given)
COc1cc(-c2nc3ccccn3c2/N=C/c2cc(OC)c(OC)c(OC)c2)ccc1O
CC(=O)N(C)c1ccc(NC(=O)/C=C/c2ccccc2Cl)cc1
c1cnn(Cc2cnc(N3CCOCC3)s2)c1
C#CCNC(=O)C1=C[C@@H](C2CCCCC2)C[C@@H](OCc2ccc(CO)cc2)O1
CCN(C(=O)COC(=O)c1cc(-c2cccs2)nc2ccccc12)C1CCS(=O)(=O)C1 (stereo not given)
O=C(COC(=O)c1ccccc1Cc1ccccc1)NC1CCS(=O)(=O)C1 (stereo not given)
CC(C)C[C@H](NC(=O)c1nc[nH]c1C(=O)N1CCNCC1)C(=O)OCc1ccccc1
COc1cccc(C2CC(c3ccc(Br)cc3)=NN2C(=O)c2ccncc2)c1OC (stereo not given)
COc1cccc(-c2csc(N3CCN(C(=O)NC45CC6CC(CC(C6)C4)C5)CC3)n2)c1
O=C1CN(S(=O)(=O)c2ccc([N+](=O)[O-])cc2)CC(=O)N1
CN(C)S(=O)(=O)c1ccc(NC(=O)/C=C/c2ccccc2Cl)cc1
CN1c2ccc(C=O)c3c(C=O)ccc(c23)N(C)C1(C)C
Cc1ccc(OCCN2C(=O)C(=O)c3cc(C)ccc32)cc1
COc1ccc(-c2cc(C(=O)NCCCN3CCCC3=O)c3ccccc3n2)cc1
CS(=O)(=O)Nc1ccccc1C(=O)NC1CC2CCC1C2 (stereo not given)
Cc1cc(Cl)c2oc(C(=O)N3CCN(C(=O)c4ccco4)CC3)c(C)c2c1
Cc1cc(C(=O)N[C@H](c2ccccc2)[C@@]2(C)C[C@@H]2[C@@H](C)C(=O)Nc2ccc3ccccc3c2)n(C)n1
Nc1nonc1-n1nnc(C(=O)N/N=C/c2ccoc2)c1CSc1ccccc1
COc1ccc(Br)cc1C(=O)Nc1cc(C)cc(C)c1
Cc1cccc(NC(=O)c2cc(S(=O)(=O)N3CCCCC3)c[nH]2)c1C
N/C(Cc1ccc([N+](=O)[O-])cc1)=N\OC(=O)c1ccc2ccccc2c1
Cc1cc(N)c2cc(NC(=O)/C=C/c3ccccc3Cl)ccc2n1
CC(/C=N\NC(=O)CN1CCN(S(=O)(=O)c2ccc(C)cc2)CC1)=C\c1ccccc1
CC(C)CC(=O)NC(=S)Nc1ccc(S(=O)(=O)Nc2nccs2)cc1
COc1ccc(CN2CCN(C(c3ccc(F)cc3)c3ccc(F)cc3)CC2)c(OC)c1OC
Cc1ccc(C2(COC(=O)C(C)C)CO2)c(OC(=O)C(C)C)c1 (stereo not given)
CCOC(=O)c1cc(-c2ccccc2)sc1NC(=O)C(C)Sc1nnnn1C (stereo not given)
O=C1CCCC(O)=C1N=Nc1ccc2ncsc2c1
CCn1nc(C)cc1C(=O)NC1CC(C)(C)Cc2c1cnn2-c1cccc(F)c1 (stereo not given)
O=C(c1cnc(Cl)c(Cl)c1)N1CCC(Cc2ccccc2)CC1
Cc1cc(C(=O)N/N=C/c2c3ccccc3cc3ccccc23)n[nH]1
CN1CCN(C(=S)NC(=O)c2ccccc2Cl)CC1
CC1=NN(c2ccccc2)C(=O)/C1=C\c1ccc(Br)s1
CC(C)N1CCN(Cc2ccc(OCc3ccccc3)cc2)CC1CCO (stereo not given)
